This is an account of results in PubChem BioAssay.

Structures are written as SMILES. Unmarked numbers belong to inactive results.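 How the source made its calls: active means RAM network inhibition above 8.4% in each of two replicates, 3 SD over the compound average; inconclusive means above 8.4% inhibition in only one replicate; inactive means 8.4% inhibition or less in each replicate.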

A short description of the test: RAM signaling pathway blockade in yeast – S. cerevisiae, Pdr1DBD-CYC8 efflux-inhibited sensitized strain, primary screen (AID 1298).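 Further: 0% = DMSO untreated cells without growth and 100% = 10 µM 1-NA-PP1 full growth; higher means more yeast growth rescued from 5-FOA killing.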 Particulars: S. cerevisiae cbk1-as DSE1-URA3 strain, 5-FOA growth OD615, 2 d; at 50 µM; stronger effect = higher value.
For `COc1ccc(C(=O)NCc2nnc(SC)n2C2CCCCC2)cc1`, the RAM network inhibition was 2.76%.
The result for `Oc1ccc(Cl)cc1-c1cc(-c2ccccc2)n[nH]1` reads 8.32%; that for `O=C(CCCn1c(=O)c2sccc2n(Cc2cc(=O)n3ccccc3n2)c1=O)NCc1ccco1`, 0.21%; that for `COC(=O)c1cn(NC(=O)C2CCCO2)c(=O)c2ccccc12` (stereo not given), 3%.
With `CCN(CC)CCCNC(=O)c1cn(C)c2ccc(S(=O)(=O)N(C)C)cc2c1=O` the figure was 1.85%; with `Cc1nnc(SCCn2c(N3CCC(Cc4ccccc4)CC3)nc3c2c(=O)[nH]c(=O)n3C)s1`, 5.98%; with `O=C(C(Cc1ccccc1)n1cccc1)N1CCCCCC1` (stereo not given), 2.67%.
The result for `O=C(Cn1nc(Cc2ccncc2)c2ccccc2c1=O)N1CCN(C(=O)c2ccco2)CC1` reads 5.75%; that for `COc1ccc(-c2nc(CS(=O)CC(=O)NCc3ccccn3)c(C)o2)cc1` (stereo not given), 5.75%; that for `CCn1c(SCC(=O)Nc2ccc(Cl)cc2)nnc1C1CC1`, 3.74%.
On to `CCOC(=O)CN(C(=O)c1ccccc1)c1ccccc1C`, for which the RAM network inhibition was 1.96%.
Regarding `COC(=O)Cc1cc(=O)[nH]c(Nc2nc3ccccc3o2)n1`, the RAM network inhibition was 5.31%.
Regarding `COc1ccc(C2CC(c3cccc(C)c3)n3ncnc3N2)cc1` (stereo not given), the RAM network inhibition is -0.53%.
Turning to `CC1CCCCN1CCNC(=O)C1CCN(S(=O)(=O)c2cccc3cccnc23)CC1` (stereo not given), the RAM network inhibition was 6.99%.
Take `CCCCSc1nc(CCC)cc(=O)[nH]1`: the RAM network inhibition was 6.04%.
The result for `CC1(C)CC(=O)C2=C(C1)NC(=O)CC2c1ccc(N(CCC#N)CCC#N)cc1` (stereo not given) reads 1.8%; that for `Cc1cccc(OCC(=O)N2CCN(C(=O)Cc3ccccc3)CC2)c1`, 0.56%; that for `O=C1CC(c2cccnc2)c2cc3c(cc2N1)OCO3` (stereo not given), 0.51%.
The result for `CCc1nn(CC(=O)NCCCN2CCc3ccccc3C2)c(=O)c2cc3sccc3n12` reads 1.52%; that for `Cc1ccc(-c2nc3cc(NC(=O)C(C)C)ccc3o2)cc1`, 5.12%.
Consider `CC(CC(=O)NC1CCSC1=O)c1ccccc1` (stereo not given), for which the RAM network inhibition was 1.17%.
The result for `COc1ccc(C2CC(c3ccc(OC)cc3)n3nc(N)nc3N2)cc1` (stereo not given) reads 3.07%; that for `COC(=O)COc1cccc(NC(=O)COc2ccccc2)c1`, 2.45%; that for `COc1ccc(OCCSc2nc3ccccc3n2CC(=O)O)cc1`, 4.44%.
As for `Cc1cccnc1-n1c(CCN2C(=O)c3ccccc3C2=O)nc2ccccc2c1=O`, the RAM network inhibition is 3.68%.
With `CC(=O)N(c1ccc(Br)cc1)C1C=CS(=O)(=O)C1` (stereo not given), the RAM network inhibition is -0.25%.
`Cc1ccccc1Cn1cc(/C=N/n2cnnc2)c2ccccc21`: the RAM network inhibition is -0.25%.
With `CCOC(=O)N1CCN(c2cc(=O)n(-c3ccccc3Cl)c(=O)[nH]2)CC1` the figure was 4.58%; with `CCCCN(C)Cc1c(O)ccc2c(-c3ccccc3)cc(=O)oc12`, 1.89%; with `CCCCn1c(CN2CCN(c3ccc(F)cc3)CC2)nc2c1c(=O)n(C)c(=O)n2C`, 3.49%.
In the case of `CCn1c(SCC(=O)Nc2cccc(C)c2)nc2c(c1=O)SC(C)C2` (stereo not given), the RAM network inhibition was 10.2%.
Take `COc1cccc(C2CC(c3ccc(C)cc3)n3nc(N)nc3N2)c1` (stereo not given): the RAM network inhibition was 7.85%.
Regarding `Cc1cc(C)cc(N(CC(=O)Nc2cccc(C)n2)S(=O)(=O)c2c(C)noc2C)c1`, the RAM network inhibition is 5.69%.
Turning to `Cc1noc(C)c1S(=O)(=O)N1CCN(Cc2ccc3c(c2)OCO3)CC1`, the RAM network inhibition is 8.84%.
Consider `Cn1c(C(=O)NCCCN2CCCCCC2)cc2c(=O)n(C)c3ccccc3c21`, for which the RAM network inhibition was 0%.
With `CS(=O)(=O)N(Cc1ccco1)CC(O)Cn1c2ccccc2c2ccccc21` (stereo not given) the figure was 1.64%.
Regarding `CC(=O)Nc1ccc(S(=O)(=O)Nc2nc3c(s2)CCCC3)cc1`, the RAM network inhibition was 2.5%.
For `CCOC(=O)C(CC)Sc1ncnc2nc[nH]c12` (stereo not given), the RAM network inhibition was 2.41%.
On to `COc1cc2c(cc1OC)-c1nnc(C)n1C1(CCCC1)C2`, for which the RAM network inhibition is 2.81%.
As to `Nc1nc2n(n1)C(c1cccc(Br)c1)CC(c1ccccc1)N2` (stereo not given), the RAM network inhibition is 12.1%.
